Source: the supplement of paper PMC11732987, “Enantioselective OTUD7B fragment discovery through chemoproteomics screening and high-throughput optimisation” (Communications Chemistry, 2025)

How the values were obtained:
Assay in all cases: log2 ratio of Biotin-Ahx-Ub-VS probe labelling (fragment/DMSO); higher = less target engagement (more negative = stronger competition), active = hit call of the paper (q ≤ 0.05, log2 ratio ≤ -1)
Conditions in all cases: compound concentration: 200 uM; treatment time: 3 h
USP34 = USP34 (UniProt Q70CQ2)
How it was run: (§1)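 Global-median-normalised Spectronaut label-free quantities were compared by unpaired t-test, and values are average log2 ratios of fragment over vehicle. Only proteins with ≥2 unique peptides were used. HEK293T lysate (495 µg per sample) was treated in triplicate with fragment at 200 µM or vehicle for 3 h and then with Biotin-Ahx-Ub-VS at 0.5 µM final for 1 h. Labelled DUBs were then NeutrAvidin-enriched, digested with LysC and trypsin, and run by diaPASEF LC-MS/MS.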

USP36 = target: T1, USP36 (UniProt Q9P275)
T1 sequence (whole entry): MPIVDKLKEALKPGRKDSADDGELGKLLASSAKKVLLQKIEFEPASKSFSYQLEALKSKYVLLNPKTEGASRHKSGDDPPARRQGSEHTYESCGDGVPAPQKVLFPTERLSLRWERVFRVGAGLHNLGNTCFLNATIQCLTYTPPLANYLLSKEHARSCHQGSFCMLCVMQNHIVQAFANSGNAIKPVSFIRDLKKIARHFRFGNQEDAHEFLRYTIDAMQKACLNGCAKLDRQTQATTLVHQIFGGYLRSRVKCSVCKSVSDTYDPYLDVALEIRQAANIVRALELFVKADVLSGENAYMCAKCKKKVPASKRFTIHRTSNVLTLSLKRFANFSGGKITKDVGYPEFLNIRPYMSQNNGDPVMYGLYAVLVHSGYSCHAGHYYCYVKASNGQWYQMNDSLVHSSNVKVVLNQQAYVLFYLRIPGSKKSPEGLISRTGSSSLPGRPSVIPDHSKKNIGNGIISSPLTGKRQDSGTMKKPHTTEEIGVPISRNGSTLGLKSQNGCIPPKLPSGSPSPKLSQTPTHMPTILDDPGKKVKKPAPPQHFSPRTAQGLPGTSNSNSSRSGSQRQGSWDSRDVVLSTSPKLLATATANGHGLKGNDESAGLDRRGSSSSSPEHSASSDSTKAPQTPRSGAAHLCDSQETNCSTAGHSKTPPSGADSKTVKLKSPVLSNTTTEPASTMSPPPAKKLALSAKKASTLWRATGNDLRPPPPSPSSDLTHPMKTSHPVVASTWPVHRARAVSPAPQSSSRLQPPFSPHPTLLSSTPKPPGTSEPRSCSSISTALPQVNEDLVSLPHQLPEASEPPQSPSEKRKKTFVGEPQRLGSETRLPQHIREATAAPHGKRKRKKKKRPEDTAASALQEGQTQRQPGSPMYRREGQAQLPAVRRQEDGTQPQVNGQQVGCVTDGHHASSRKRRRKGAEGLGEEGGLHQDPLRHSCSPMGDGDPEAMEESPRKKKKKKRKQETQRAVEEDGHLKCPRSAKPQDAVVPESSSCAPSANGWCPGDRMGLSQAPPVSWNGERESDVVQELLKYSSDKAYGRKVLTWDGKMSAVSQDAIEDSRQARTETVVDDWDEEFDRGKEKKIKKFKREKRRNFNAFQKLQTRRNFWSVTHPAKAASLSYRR
How it was run: as §1

USP38 = target: T2, USP38 (UniProt Q8NB14)
T2 sequence (whole entry): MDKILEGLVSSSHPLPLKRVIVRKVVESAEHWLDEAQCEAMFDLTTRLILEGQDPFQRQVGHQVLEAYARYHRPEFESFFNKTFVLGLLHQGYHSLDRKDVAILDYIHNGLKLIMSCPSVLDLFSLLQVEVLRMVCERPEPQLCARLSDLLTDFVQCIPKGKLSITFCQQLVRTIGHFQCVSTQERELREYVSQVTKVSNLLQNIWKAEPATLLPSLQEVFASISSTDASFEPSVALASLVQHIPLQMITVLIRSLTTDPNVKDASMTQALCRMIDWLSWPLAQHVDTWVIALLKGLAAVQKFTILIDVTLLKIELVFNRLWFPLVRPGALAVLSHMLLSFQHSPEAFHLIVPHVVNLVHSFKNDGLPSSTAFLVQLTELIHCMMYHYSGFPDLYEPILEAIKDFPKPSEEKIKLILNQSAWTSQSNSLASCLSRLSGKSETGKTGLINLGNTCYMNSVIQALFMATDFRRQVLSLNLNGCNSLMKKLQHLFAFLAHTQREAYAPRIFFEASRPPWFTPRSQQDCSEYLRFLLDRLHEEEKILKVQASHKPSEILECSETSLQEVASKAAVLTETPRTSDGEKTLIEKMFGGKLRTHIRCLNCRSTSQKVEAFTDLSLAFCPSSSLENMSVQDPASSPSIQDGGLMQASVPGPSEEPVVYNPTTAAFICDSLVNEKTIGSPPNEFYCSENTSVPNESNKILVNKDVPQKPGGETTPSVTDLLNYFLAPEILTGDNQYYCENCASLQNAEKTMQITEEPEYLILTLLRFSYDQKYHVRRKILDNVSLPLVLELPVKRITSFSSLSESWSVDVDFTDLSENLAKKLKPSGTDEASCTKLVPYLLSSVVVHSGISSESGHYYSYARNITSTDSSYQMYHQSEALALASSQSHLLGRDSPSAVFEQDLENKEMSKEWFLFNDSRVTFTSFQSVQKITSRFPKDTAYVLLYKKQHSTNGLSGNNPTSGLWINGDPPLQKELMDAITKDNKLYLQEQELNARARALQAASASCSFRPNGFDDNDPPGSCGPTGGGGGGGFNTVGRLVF
How it was run: as §1

USP39 = target: T3, USP39 (UniProt Q53GS9)
T3 sequence (whole entry): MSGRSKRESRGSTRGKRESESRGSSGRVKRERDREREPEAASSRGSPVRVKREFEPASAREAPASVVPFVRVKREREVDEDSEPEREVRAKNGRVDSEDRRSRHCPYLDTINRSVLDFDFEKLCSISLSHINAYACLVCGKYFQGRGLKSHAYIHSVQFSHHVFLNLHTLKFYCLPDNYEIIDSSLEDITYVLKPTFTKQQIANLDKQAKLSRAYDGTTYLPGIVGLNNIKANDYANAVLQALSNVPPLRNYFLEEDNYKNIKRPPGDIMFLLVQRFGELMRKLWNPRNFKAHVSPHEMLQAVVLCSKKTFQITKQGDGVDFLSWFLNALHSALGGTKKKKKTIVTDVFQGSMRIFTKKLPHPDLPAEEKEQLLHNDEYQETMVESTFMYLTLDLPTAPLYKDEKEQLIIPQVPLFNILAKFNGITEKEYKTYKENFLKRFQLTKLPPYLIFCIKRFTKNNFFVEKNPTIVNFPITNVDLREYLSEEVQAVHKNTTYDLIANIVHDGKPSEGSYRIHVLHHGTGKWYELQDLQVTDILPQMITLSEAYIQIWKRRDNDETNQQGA
How it was run: as §1

USP4 = target: T4, USP4 (UniProt Q13107)
T4 sequence (whole entry): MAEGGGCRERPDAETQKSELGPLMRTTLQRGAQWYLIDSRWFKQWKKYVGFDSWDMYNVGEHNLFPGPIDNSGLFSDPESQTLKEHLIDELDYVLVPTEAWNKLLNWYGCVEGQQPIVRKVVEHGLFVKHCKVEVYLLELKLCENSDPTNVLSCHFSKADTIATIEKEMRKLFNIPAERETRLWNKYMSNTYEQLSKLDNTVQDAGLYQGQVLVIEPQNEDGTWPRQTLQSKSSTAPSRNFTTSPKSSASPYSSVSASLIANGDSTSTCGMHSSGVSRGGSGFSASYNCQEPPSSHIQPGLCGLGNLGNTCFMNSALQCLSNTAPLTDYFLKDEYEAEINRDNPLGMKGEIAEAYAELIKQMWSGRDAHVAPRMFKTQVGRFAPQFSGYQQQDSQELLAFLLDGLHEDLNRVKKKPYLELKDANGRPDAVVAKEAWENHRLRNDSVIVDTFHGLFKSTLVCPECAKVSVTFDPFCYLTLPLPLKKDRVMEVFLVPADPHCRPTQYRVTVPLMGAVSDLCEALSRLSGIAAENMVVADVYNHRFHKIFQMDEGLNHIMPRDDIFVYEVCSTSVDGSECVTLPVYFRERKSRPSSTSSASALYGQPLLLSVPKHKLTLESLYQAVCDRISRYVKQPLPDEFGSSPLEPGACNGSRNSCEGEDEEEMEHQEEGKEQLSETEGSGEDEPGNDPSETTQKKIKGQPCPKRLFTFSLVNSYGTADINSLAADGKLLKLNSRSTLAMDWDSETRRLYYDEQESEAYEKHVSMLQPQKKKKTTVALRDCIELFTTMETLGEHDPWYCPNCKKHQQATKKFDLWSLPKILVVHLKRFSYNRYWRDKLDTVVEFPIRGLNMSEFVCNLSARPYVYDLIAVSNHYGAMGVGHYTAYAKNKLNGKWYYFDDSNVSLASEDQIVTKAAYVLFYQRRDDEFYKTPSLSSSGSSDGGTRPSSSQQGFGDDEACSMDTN
How it was run: as §1

Measured: log2 ratio of Biotin-Ahx-Ub-VS probe labelling

Sequence of USP34 (Q70CQ2 whole entry, the tested form may be a part): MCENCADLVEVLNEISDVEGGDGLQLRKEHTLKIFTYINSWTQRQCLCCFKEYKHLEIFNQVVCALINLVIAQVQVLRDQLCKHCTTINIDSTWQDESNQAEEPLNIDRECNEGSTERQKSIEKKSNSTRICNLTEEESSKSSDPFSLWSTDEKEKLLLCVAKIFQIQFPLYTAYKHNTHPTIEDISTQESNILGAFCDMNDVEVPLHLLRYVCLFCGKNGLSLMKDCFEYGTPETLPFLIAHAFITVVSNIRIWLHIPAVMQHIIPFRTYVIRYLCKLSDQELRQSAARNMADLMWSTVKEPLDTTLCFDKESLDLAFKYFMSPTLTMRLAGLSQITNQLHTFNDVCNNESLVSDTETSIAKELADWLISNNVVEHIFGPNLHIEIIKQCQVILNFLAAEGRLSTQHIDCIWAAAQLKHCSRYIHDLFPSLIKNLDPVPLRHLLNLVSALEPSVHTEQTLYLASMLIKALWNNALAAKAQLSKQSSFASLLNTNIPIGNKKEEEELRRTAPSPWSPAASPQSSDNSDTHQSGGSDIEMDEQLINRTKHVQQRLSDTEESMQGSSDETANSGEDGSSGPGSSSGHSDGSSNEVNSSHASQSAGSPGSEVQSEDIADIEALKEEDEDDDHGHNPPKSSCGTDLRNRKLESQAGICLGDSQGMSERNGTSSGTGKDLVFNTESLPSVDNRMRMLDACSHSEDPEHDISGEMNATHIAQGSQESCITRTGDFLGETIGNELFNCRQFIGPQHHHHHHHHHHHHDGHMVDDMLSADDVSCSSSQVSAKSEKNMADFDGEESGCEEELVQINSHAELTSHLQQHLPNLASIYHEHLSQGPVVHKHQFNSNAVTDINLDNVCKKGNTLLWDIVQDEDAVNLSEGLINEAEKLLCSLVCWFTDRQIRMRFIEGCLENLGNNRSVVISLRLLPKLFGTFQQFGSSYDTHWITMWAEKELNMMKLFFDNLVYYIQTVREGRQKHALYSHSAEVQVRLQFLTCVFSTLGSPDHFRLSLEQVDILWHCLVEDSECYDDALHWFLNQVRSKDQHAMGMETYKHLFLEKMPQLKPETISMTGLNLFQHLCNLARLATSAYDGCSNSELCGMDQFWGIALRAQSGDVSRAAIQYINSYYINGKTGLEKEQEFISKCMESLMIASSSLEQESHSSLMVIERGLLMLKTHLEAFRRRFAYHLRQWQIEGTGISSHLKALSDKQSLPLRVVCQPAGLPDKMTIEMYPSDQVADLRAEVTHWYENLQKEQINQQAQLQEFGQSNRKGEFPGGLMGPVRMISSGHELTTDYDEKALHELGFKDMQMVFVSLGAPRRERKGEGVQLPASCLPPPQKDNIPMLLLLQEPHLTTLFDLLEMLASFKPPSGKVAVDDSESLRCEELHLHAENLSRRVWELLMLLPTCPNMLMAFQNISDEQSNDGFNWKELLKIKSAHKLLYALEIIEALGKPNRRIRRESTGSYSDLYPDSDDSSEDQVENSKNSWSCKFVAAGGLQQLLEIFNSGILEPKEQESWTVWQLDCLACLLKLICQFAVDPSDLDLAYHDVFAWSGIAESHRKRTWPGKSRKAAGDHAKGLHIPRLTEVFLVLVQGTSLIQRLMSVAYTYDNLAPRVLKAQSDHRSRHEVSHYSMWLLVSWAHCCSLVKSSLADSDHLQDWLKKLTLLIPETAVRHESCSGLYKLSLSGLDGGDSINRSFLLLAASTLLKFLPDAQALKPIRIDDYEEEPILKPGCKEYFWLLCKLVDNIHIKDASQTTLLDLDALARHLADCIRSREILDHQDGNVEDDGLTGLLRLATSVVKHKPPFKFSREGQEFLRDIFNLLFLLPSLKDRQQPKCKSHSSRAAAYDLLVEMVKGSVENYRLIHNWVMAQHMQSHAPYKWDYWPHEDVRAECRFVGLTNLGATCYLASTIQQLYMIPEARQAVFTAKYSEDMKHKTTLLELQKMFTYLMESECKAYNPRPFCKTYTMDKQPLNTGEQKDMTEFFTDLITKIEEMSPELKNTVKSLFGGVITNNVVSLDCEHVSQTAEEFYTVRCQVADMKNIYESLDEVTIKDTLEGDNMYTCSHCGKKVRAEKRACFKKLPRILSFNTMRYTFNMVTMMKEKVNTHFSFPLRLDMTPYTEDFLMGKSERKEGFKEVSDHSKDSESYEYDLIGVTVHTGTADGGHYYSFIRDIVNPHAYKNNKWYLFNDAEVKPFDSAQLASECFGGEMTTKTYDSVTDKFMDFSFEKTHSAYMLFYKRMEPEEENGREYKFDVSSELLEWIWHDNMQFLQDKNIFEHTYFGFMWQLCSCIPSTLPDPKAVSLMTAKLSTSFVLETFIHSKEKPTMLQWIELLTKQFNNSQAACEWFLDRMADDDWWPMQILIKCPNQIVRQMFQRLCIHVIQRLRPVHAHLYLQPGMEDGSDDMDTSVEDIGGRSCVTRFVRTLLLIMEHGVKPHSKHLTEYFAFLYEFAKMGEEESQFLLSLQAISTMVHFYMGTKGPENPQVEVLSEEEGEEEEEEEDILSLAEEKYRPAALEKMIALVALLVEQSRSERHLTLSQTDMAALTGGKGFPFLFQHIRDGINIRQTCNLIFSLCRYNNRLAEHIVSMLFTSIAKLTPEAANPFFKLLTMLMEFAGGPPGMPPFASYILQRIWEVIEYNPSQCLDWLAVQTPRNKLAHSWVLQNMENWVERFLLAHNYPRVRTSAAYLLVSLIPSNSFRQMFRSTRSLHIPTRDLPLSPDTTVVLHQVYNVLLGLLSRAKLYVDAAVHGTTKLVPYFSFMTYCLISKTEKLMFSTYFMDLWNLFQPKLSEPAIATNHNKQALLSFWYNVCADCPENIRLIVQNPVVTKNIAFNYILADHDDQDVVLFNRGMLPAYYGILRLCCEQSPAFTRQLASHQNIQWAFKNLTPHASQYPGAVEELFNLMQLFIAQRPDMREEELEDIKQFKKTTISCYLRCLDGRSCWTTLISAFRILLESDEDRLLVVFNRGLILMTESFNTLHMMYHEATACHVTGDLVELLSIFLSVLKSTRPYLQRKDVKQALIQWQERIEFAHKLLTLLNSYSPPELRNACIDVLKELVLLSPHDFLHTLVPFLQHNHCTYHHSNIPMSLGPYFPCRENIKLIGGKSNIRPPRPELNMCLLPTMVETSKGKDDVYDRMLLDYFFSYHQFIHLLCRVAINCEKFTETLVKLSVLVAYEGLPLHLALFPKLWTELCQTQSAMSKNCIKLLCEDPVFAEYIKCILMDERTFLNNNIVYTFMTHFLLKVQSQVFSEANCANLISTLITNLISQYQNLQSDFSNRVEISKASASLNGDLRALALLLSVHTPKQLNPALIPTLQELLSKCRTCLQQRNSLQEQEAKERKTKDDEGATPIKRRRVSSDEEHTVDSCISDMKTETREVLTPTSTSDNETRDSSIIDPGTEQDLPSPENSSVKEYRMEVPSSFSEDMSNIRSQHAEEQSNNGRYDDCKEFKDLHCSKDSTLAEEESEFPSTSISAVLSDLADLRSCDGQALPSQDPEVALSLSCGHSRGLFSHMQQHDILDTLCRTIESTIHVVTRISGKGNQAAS

Cc1noc(C)c1CNC(=O)CCl
inactive: USP34 -0.584 | USP36 -0.32 | USP38 -0.547 | USP39 0.303 | USP4 -0.608
